Results filed as inconclusive are left out. The source made the active and inactive calls. The call rests on the fitted dose curve; in most records, active means well fitted cell-killing curve with a large enough effect in the repeat runs; inconclusive means weak or mixed curves, or effect the other way; inactive means flat fitted curve, though single readings scatter.
Experiment: cAMP Responsive Elements (CRE) small molecule agonists, cell-based qHTS assay: qHTS cell viability counter screen (AID 2060914); further: nearly all actives have a fitted effect of over 50% in size
Conditions: CRE-bla HEK293T viability, CellTiter-Glo luminescence, 5 h; series mostly up to 92.4 µM; activity change, negative = cytotoxicity: at the top concentration
Method in brief: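 Cytotoxicity counter screen multiplexed with the CRE-bla reporter assay in HEK 293T cells: 3 h compound exposure at 37 °C, followed by CellTiter-Glo luminescence measured in the same wells.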
On the % scale 0 is the no-effect control and ±100 the full control effect; potency means the concentration at half of the fitted maximal effect.

| Structure (SMILES) | activity change, negative = cytotoxicity | Potency |
| --- | --- | --- |
| CCCCCC1CCC(=O)O1 (stereo not given) | -3.15% (inactive) |  |
| Cc1cccc(C)c1OCC(C)N (stereo not given) | 9.24% [at 42.5 µM] (inactive) |  |
| CC1CCCC(=O)C1=O (stereo not given) | 10.2% (inactive) |  |
| COc1ccc(N)c(C)c1 |  | inactive |
| Cc1c(C(=O)O)c(O)cc2c1C(=O)c1c(O)c([C@@H]3O[C@H](CO)[C@@H](O)[C@H](O)[C@H]3O)c(O)c(O)c1C2=O |  | inactive |
| O=C1CCCCCCCCCCOCCCCO1 | 2.19% (inactive) |  |
| Oc1ccc(Cl)c2cccnc12 | 5.99% [at 42.5 µM] (inactive) |  |
| CC(=O)[O][Al] | 22.5% (inactive) |  |
| CCc1ccc(O)c(OC)c1 | -0.772% (inactive) |  |
| [Na+] |  | inactive |
| CCCCCCCCC(C)=O | 3.62% (inactive) |  |
| CC[N+](C)(CC)CC | 13% (inactive) |  |
| CCCc1ccc(O)cc1 | 1.88% (inactive) |  |
| O=C(O)c1ccc(C(=O)O)c(C(=O)O)c1 |  | inactive |
| NC(=O)NNC(N)=O | 0.0086% (inactive) |  |
| O=c1[nH][nH]c2ccccc12 | 22.4% (inactive) |  |
| CCCCCCCCCCCCOCCOCCOCCOCCOCCOCCOCCOCCOCCO |  | 29.8 µM (active) |
| O=C1NC(c2ccccc2)(c2ccccc2)C(=O)N1COP(=O)(O)O | -0.0544% [at 42.5 µM] (inactive) |  |
| CC1=Nc2ccccc2C1(C)C | 12.1% (inactive) |  |
| C1CCC(SSC2CCCCC2)CC1 | 9.15% (inactive) |  |

| Structure (SMILES) | activity change, negative = cytotoxicity | Potency |
| --- | --- | --- |
| CC(C)CC(O)CC(C)C | -2.87% (inactive) |  |
| CCCCN(CCCC)CCC(O)c1cc2c(Cl)cc(Cl)cc2c2cc(C(F)(F)F)ccc12 (stereo not given) | -17.9% [at 42.5 µM] (inactive) |  |
| CC(S)C(=O)NCC(=O)O (stereo not given) | 10.7% [at 42.5 µM] (inactive) |  |
| c1ccc2cc3c4ccccc4c4ccccc4c3cc2c1 | -14.1% (inactive) |  |
| C=C(C)C(=O)OCCO | -1.12% (inactive) |  |
| O=C(Nc1cccc(C(F)(F)F)c1)c1cc(Br)cc(Br)c1O |  | 27.3 µM (active) |
| Cc1onc(-c2ccccc2Cl)c1C(=O)N[C@@H]1C(=O)N2[C@@H]1SC(C)(C)[C@@H]2C(=O)O | 24.7% [at 42.5 µM] (inactive) |  |
| OCC(O)CO |  | inactive |
| CC1(C)C(=O)N(Br)C(=O)N1Br | 1.79% (inactive) |  |
| c1ccc(C(O[C@@H]2CCCN(CCc3ccc4c(c3)OCO4)C2)c2ccccc2)cc1 | -17% (inactive) |  |
| O=C1CCCCCN1SSN1CCCCCC1=O | -9.02% (inactive) |  |
| OCCN1CCN(CCCN2c3ccccc3Sc3ccc(Cl)cc32)CC1 | 0.153% [at 42.5 µM] (inactive) |  |
| CCCNCC(O)COc1ccccc1C(=O)CCc1ccccc1 (stereo not given) | -6.14% [at 42.5 µM] (inactive) |  |
| CCCCCCCCCCCCC1CO1 (stereo not given) | 2.95% (inactive) |  |
| CCc1cc(Cc2cc(CC)c(N)c(CC)c2)cc(CC)c1N | -5.47% (inactive) |  |
| NC(=O)c1ccccc1C(N)=O | -0.496% (inactive) |  |
| c1ccc(-c2ccc(-c3ccccc3)cc2)cc1 | 0.504% [at 18.9 µM] (inactive) |  |
| C[C@@H]1CN(c2c(F)c(N)c3c(=O)c(C(=O)O)cn(C4CC4)c3c2F)C[C@H](C)N1 | -0.413% [at 18.9 µM] (inactive) |  |
| Cc1c(O)cccc1C(=O)N[C@@H](CSc1ccccc1)[C@H](O)CN1C[C@H]2CCCC[C@H]2C[C@H]1C(=O)NC(C)(C)C | -5.39% [at 42.5 µM] (inactive) |  |
| Cc1cc(C(C)(C)C)c(O)c(C)c1Cn1c(=O)n(Cc2c(C)cc(C(C)(C)C)c(O)c2C)c(=O)n(Cc2c(C)cc(C(C)(C)C)c(O)c2C)c1=O | -6.17% (inactive) |  |
